In all, about 1,300 compounds went through this assay and about 35 (3%) were called active. Not shown: some 48% with an inconclusive outcome. The call rests on the fitted dose curve; in most records, active means well fitted inhibition curve with a large enough effect; inconclusive means small, poorly fitted or top-dose-only effect, or effect the other way; inactive means flat fitted curve, though single readings scatter. The sample as a whole holds a higher share of actives than the screen did.

This experiment concerns the target T1, ATP-dependent 6-phosphofructokinase, Trypanosoma brucei brucei (UniProt O15648).
T1 sequence (whole entry): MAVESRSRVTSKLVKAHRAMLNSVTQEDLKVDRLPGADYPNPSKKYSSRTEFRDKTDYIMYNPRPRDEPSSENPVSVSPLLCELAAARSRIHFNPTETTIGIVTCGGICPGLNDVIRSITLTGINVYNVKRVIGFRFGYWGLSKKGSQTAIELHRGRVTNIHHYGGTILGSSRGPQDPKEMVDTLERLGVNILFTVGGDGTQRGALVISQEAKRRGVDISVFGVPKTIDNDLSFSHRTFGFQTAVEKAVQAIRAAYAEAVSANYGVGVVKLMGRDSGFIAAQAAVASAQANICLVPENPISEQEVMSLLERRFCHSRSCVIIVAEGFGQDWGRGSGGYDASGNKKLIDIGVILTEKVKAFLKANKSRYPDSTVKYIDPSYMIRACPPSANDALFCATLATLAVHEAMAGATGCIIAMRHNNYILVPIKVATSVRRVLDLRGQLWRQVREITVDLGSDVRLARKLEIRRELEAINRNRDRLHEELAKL
Description: qHTS Validation Assay to Find Inhibitors of T. brucei phosphofructokinase (AID 485368).
In the case of `N.N.[Cl][Pt][Cl]`, the compound was called active.

Source of the values: the GenesisPotency data set.
